# Data taken from the supplement of paper PMC10849652.
# The full data set covers some 8,800 targets. This sample favours those with a hit. About 0.5% of all pairs of compound and target were hits. A number with no mark means an inactive call.
# What was measured:
# Assay in all cases: log2 fold change, soluble protein after heating vs DMSO (PISA); higher = thermal stabilisation; K562 lysate, 10 uM; active = over 0.2 and 3.5 SD of the protein, either way, in both replicates (recomputed)
# [1] = compound: CCCS(=O)(=O)Nc1ccc(F)c(C(=O)c2c[nH]c3ncc(Cl)cc23)c1F
# Outline: (§1)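 Following dounce homogenisation of K562 pellets in PBS pH 7.4 with 1 mM MgCl2, crude extract at 1 mg/mL protein was incubated for 30 min with 10 μM compound. Aliquots were then heated for 3 min over 48°C-58°C and pooled, NP-40 was added to 0.5% at 4°C, and soluble protein was recovered as the supernatant at 21,000xg for 90 min. Channel-sum-equalised TMTpro 16plex LC-MS/MS quantified this protein. Each value, from duplicates, is a log-two fold change in thermal stability relative to solvent controls.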
# [2] = compound: CCN(CCCOc1ccc2c(Nc3cc(CC(=O)Nc4cccc(F)c4)[nH]n3)ncnc2c1)CCOP(=O)(O)O [barasertib]
# Outline: as §1
# [3] = compound: CC[C@@H]1C(=O)N(C)c2cnc(Nc3ccc(C(=O)N[C@H]4CC[C@H](N5CCN(CC6CC6)CC5)CC4)cc3OC)nc2N1C(C)C [volasertib]
# Outline: as §1
# [4] = compound: CCn1cc(-c2ccnc3[nH]c(-c4cccc(CN(C)C)c4)cc23)c(-c2ccc(NC(=O)N(C)C)cc2)n1
# Outline: as §1
# [5] = compound: CN1CCC(CNc2ccc3ncc(-c4cccc(OC(F)(F)F)c4)n3n2)CC1
# Outline: as §1
# [6] = compound: CN1CCN(c2nc(C3=C(c4c[nH]c5ccccc45)C(=O)NC3=O)c3ccccc3n2)CC1 [sotrastaurin]
# Outline: as §1
# [7] = compound: CCn1c(C(=O)N(C2CC2)C2CC2)cc2c3c(ncn3C)c(Nc3cc(C)n(C)n3)nc21
# Outline: as §1
# [8] = compound: CN1CCN(CCOc2cc(OC3CCOCC3)c3c(Nc4c(Cl)ccc5c4OCO5)ncnc3c2)CC1 [saracatinib]
# Outline: as §1
# UniProt Q8TD43, sequence (Q8TD43 whole entry, looked up): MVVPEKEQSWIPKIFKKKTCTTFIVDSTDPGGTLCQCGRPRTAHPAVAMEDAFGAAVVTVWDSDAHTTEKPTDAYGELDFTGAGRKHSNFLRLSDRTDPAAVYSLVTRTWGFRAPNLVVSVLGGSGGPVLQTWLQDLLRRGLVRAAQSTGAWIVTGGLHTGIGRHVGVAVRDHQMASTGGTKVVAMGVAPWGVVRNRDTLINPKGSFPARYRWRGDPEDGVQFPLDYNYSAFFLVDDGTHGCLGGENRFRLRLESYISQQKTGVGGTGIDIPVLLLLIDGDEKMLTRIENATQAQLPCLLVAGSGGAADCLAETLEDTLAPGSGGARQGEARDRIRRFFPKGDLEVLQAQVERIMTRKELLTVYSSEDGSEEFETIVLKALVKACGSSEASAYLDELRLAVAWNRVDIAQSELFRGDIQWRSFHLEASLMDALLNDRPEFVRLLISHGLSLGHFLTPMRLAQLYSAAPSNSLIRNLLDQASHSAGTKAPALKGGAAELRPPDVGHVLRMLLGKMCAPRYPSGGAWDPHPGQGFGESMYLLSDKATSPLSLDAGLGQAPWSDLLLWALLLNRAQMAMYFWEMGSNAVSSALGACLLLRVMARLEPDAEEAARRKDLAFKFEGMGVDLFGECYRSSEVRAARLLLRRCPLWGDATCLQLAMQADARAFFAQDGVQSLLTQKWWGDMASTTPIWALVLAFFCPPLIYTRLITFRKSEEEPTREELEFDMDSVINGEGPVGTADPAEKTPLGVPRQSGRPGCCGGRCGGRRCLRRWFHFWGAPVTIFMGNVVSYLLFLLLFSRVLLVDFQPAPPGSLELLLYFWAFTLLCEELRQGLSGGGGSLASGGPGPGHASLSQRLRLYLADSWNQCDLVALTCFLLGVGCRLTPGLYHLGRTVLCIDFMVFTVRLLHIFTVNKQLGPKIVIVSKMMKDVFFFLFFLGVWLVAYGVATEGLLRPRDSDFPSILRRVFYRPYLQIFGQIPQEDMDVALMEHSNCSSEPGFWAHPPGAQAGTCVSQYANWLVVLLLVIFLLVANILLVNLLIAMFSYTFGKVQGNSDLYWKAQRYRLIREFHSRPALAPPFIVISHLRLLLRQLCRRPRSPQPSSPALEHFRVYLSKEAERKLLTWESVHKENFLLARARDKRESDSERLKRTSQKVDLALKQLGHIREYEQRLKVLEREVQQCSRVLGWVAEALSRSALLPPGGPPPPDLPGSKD
# UniProt Q6N022, sequence (Q6N022 whole entry, looked up): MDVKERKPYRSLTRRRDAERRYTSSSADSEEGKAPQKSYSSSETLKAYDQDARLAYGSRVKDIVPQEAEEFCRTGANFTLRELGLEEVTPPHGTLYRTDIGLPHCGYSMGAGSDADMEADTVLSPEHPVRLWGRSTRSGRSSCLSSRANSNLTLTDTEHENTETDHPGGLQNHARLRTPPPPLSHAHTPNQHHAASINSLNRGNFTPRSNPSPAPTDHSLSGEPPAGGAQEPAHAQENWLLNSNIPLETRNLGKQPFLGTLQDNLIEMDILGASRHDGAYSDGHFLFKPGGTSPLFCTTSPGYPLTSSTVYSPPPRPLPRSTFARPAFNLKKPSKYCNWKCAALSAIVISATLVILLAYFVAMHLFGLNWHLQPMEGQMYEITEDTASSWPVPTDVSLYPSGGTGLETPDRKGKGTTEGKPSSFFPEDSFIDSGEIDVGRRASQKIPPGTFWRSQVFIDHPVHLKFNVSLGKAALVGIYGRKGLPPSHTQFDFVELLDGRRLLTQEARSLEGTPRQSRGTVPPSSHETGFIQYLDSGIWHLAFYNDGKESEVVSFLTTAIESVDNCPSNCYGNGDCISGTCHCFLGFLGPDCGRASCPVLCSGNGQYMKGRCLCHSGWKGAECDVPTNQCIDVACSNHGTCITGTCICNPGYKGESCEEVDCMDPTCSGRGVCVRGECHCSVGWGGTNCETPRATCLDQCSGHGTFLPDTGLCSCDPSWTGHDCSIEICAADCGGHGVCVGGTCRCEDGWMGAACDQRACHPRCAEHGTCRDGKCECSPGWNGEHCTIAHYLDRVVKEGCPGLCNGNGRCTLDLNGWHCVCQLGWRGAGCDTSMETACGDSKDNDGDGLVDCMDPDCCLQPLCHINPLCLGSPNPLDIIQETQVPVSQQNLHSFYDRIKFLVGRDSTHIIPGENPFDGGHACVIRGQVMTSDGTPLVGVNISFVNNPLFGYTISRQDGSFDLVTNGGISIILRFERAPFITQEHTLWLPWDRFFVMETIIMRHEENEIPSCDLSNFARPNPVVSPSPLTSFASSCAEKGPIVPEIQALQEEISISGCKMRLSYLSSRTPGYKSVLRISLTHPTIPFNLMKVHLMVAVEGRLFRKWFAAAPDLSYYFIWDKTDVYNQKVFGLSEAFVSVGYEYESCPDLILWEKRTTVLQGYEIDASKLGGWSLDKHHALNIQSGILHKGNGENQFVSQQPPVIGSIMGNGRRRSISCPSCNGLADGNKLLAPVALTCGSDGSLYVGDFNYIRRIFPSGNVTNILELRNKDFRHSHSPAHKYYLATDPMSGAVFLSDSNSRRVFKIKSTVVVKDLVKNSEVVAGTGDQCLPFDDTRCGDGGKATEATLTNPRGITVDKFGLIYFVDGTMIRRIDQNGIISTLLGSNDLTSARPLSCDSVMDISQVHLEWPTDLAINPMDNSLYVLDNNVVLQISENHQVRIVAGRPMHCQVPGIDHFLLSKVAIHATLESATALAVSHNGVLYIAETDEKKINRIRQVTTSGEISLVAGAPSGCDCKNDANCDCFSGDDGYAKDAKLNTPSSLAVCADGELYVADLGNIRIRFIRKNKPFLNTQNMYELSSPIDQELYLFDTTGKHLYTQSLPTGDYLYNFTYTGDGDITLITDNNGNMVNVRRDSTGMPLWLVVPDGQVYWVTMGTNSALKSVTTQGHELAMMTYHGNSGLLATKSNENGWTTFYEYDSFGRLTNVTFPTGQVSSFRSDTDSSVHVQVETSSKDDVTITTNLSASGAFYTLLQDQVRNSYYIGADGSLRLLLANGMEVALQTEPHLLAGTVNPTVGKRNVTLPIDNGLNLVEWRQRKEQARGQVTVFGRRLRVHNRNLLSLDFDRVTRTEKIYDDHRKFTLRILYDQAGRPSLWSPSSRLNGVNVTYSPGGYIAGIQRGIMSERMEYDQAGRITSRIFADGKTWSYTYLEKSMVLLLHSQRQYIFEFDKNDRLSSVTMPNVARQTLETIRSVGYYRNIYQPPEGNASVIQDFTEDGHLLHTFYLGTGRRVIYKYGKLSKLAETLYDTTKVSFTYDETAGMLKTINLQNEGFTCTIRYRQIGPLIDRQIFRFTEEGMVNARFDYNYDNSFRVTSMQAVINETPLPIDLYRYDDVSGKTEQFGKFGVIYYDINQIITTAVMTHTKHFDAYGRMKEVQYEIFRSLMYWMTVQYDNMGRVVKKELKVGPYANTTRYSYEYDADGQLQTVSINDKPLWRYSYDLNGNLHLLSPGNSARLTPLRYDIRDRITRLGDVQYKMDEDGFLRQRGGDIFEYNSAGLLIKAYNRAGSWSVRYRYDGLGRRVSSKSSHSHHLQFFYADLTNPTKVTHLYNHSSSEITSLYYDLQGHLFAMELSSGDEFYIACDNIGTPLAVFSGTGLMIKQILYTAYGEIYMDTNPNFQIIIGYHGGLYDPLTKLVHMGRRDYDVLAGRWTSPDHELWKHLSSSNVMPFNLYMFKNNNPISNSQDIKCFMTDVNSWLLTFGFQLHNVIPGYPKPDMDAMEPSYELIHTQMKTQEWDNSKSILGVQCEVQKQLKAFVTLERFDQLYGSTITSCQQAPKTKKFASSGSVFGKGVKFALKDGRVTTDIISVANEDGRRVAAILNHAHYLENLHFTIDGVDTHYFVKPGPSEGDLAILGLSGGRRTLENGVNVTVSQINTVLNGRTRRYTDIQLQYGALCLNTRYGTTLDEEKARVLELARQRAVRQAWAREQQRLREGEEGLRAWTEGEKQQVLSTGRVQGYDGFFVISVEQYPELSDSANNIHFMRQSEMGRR
# UniProt Q86UE8, sequence (Q86UE8 whole entry, looked up): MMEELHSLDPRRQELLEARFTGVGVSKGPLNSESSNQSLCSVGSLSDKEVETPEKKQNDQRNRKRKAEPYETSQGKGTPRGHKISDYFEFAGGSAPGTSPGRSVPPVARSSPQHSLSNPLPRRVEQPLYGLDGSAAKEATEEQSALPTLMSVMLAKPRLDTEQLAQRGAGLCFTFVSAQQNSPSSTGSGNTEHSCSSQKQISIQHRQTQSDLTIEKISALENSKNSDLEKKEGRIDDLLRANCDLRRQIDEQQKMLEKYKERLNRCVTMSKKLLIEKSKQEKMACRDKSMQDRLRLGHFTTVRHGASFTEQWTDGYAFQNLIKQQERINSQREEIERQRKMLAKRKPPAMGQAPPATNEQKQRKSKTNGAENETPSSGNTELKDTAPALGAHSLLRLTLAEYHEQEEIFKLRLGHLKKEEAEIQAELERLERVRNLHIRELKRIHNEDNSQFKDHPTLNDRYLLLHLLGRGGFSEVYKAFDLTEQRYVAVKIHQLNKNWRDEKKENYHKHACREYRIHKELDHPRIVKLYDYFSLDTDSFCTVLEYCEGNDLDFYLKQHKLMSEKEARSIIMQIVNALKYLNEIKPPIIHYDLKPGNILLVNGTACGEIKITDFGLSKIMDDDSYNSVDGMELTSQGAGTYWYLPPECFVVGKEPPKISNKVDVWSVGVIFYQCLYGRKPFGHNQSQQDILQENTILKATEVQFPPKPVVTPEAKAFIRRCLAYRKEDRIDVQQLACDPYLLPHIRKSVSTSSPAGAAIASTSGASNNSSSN
Target,log2 fold change [1],log2 fold change [2],log2 fold change [3],log2 fold change [4],log2 fold change [5],log2 fold change [6],log2 fold change [7],log2 fold change [8]
TENM4 (UniProt Q6N022),-0.205,0.104,-0.069,0.534 (active),-0.257,0,–,–
TRPM4 (UniProt Q8TD43),–,0.456,–,-0.598,0.156,0.11,0.066,0.044
TLK2 isoform 3 (UniProt Q86UE8),–,–,–,0.104,-0.036,–,–,–
